# According to PubChem BioAssay AID504339 (National Center for Advancing Translational Sciences (NCATS), 2011):
# The campaign covered roughly 390,000 compounds. About 17,000 (4.4%) were called active. Entries that show only a call come without a potency. Not shown: some 8% with an inconclusive outcome. Only a selection was taken, and actives are over-represented in it overall. A number with no mark means an inactive call. The call rests on the fitted dose curve; in most records, active means well fitted inhibition curve with a large enough effect; inconclusive means small, poorly fitted or top-dose-only effect; inactive means no such curve, though single readings can be large or run the other way.
# Biological target: Lysine-specific demethylase 4A (Homo sapiens) (UniProt O75164)
# Sequence (O75164 whole entry, looked up, the tested form may be a part): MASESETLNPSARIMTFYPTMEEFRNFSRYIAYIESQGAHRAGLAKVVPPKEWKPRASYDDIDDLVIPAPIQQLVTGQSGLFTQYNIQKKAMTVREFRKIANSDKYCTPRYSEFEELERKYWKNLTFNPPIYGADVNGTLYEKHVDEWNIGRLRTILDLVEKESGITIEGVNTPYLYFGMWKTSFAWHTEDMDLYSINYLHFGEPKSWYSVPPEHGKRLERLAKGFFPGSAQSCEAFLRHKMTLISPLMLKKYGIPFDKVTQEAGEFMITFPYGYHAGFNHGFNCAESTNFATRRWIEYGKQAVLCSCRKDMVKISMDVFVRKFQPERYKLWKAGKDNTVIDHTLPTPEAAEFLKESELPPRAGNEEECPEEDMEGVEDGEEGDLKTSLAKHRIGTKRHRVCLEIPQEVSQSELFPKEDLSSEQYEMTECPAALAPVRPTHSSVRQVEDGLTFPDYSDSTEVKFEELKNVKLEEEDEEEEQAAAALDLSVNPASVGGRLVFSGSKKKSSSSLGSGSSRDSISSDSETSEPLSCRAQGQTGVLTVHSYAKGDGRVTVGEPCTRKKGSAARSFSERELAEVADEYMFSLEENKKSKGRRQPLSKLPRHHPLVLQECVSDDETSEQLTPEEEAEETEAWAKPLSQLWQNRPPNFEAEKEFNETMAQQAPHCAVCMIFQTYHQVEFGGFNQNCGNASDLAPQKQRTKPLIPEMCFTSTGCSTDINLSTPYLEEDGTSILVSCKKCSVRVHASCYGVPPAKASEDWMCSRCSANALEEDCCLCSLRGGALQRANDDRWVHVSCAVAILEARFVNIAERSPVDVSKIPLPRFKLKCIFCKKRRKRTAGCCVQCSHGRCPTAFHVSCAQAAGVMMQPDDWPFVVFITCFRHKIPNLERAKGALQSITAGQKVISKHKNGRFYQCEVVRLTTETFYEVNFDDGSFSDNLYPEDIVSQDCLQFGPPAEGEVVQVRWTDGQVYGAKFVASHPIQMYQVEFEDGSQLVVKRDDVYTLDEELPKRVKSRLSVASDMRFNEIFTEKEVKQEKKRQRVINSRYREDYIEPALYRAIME
# Test: qHTS Assay for Inhibitors of JMJD2A-Tudor Domain; further: nearly all actives have a fitted effect of over 50% in size
# Conditions: AlphaScreen JMJD2A-Tudor / H3K4me3 peptide binding; series mostly up to 114 µM
# Potency means the concentration at half of the fitted maximal effect.
SMILES,Potency,"activity change, negative = inhibition"
CCOc1ccc(C(=O)N(Cc2ccc(N(C)C)cc2)C2CCS(=O)(=O)C2)cc1 (centres undefined),inactive,–
CN(C)c1nccc(NCc2ccccc2)c1C#N,inactive,–
Cc1oc2ccc(O)c(CN3CCCCC3)c2c1C(=O)Nc1cccc(C(F)(F)F)c1,inactive,–
COc1ccc(-c2nn(CC(=O)NC3CCCC3)c3c2cnc2ccc(F)cc23)cc1,inactive,–
COc1cccc(OC)c1OCCN1CCN(C(=O)c2ccco2)CC1,inactive,–
C=CCCC(=O)Nc1nc(C)c(-c2csc(Nc3ccc(Cl)cc3)n2)s1,63.1 µM (active),–
O=C(OC12CC3CC(CC(C3)C1)C2)c1ccc(NCc2cc(O)ccc2O)cc1,56.2 µM (active),–
CCc1ccc(NC(=O)CN2C(=O)CCSc3ccc(S(=O)(=O)N4CCCC4)cc32)cc1,inactive,–
COc1ccc(N2CCN(C(=O)CN3C(=O)COc4ccccc43)CC2)cc1,inactive,–
Cc1cccc(NC(=O)c2nnn(CC(=O)Nc3ccc(C(C)C)cc3)c2N)c1C,inactive,–
Cc1nn(-c2ccc(N3CCCCC3)nn2)c(C)c1CCC(=O)NCc1ccc(F)cc1,inactive,–
CCCC/S(C)=N/S(=O)(=O)c1ccc(C)cc1 (centres undefined),inactive,–
O=[S+]([O-])(c1ccc(OC(F)(F)F)cc1)N1CCN([S+](=O)([O-])c2ccc3c(c2)OCCO3)CC1,inactive,–
Cc1nc(Cl)c(C#N)c2c1CCCC2,inactive,–
O=S(=O)(c1cccs1)N1CCN(CCOc2ccccc2)CC1,inactive,–
CCc1cc2c(cc3c(=O)n(CC(=O)NCCc4ccc(OC)c(OC)c4)ncn32)s1,89.1 µM (active),–
CCCNc1ncnc2c1c(-c1ccccc1)cn2-c1ccc(OCC)cc1,inactive,–
Cc1ccc2onc(CC(=O)N3CCN(c4ccc(Cl)cc4)CC3)c2c1,inactive,–
C=CCn1c(CCc2ccc(OC(C)C)cc2)n[nH]c1=S,inactive,–
CCOc1cccc(CNC(=O)c2ccc(N3CCCC3)c(NC(=O)Nc3ccccc3CC)c2)c1,inactive,–
CCOc1ccccc1C(=O)NC1(C(F)(F)F)NC(=O)N(CCc2ccc(OC)c(OC)c2)C1=O (centres undefined),inactive,–
CCc1cc2c(cc3c(=O)n(CC(=O)N4CCN(c5cc(Cl)ccc5C)CC4)nc(CC)n32)s1,inactive,–
CCCN(CCC)CCCNC(=O)Cn1cc2c(n1)-c1c(oc(C(=O)N3CCCC3)c1C)CC2,inactive,–
COc1ccc(C2C(C(C)=O)=C(O)C(=O)N2c2nccs2)cc1 (centres undefined),inactive,–
COCCNc1ncnc2c1c(-c1ccccc1)cn2-c1ccc(C)c(Cl)c1,inactive,–

SMILES,Potency,"activity change, negative = inhibition"
Cc1ccc(N(CC(=O)NCc2ccc(Cl)cc2)S(=O)(=O)N(C)C)cc1,inactive,–
COc1ccccc1-c1cc2nc(C)c(CCC(=O)O)c(C)n2n1,inactive,–
Cc1cccc(-n2ncc(C(=O)N3CCC(C)CC3)c2C2CCN(C(=O)OC(C)(C)C)CC2)c1,inactive,–
Cc1cc(C)n(CC(O)COc2ccc(C(C)(C)C)cc2)n1 (centres undefined),79.4 µM (active),–
COc1cccc(C(=O)NC2CCN(C#N)CC2)c1,inactive,–
c1ccc2c(C[n+]3csc4ccccc43)cccc2c1,17.8 µM (active),–
Fc1ccc(C(Nc2ccc(Cl)c(C(F)(F)F)c2)c2nnc(-c3ccccc3)o2)cc1 (centres undefined),inactive,–
Cc1cc(C)c(NC(=O)CN2CCCCCC2)c(C)c1,inactive,–
CCC(=O)Nc1nnc(S(=O)(=O)N(CC(C)C)c2ccccc2)s1,inactive,–
COc1ccc(OCc2ccc(-c3nc4ccccc4c(=O)n3N)o2)cc1,inactive,–
COc1ccc(OC)c(NC(=O)Cn2c(=O)n(Cc3ccccc3)c(=O)c3ccccc32)c1,inactive,–
NC(=O)C1CCN(C2OC(=O)c3ccccc32)CC1 (centres undefined),inactive,–
CN1CCN(c2oc(-c3ccc(COc4ccc(Cl)cc4)o3)nc2C#N)CC1,39.8 µM (active),–
CCc1ccc(S(=O)(=O)n2ccnc2)cc1,inactive,–
Cc1c(NC(=O)CN(C)CC(=O)Nc2ccc(F)c(F)c2F)c(=O)n(-c2ccccc2)n1C,inactive,–
Cc1cc2c(cc1S(=O)(=O)CCC(=O)Nc1ccc(OC(F)(F)F)cc1)OCC(=O)N2,inactive,–
CCOCCCNC(=O)c1c(NC(=O)Cc2coc3c(C)c(C)ccc23)sc2c1CCC2,inactive,–
Cc1ccc(N=C2NC(=O)/C(=C/C=C/c3ccco3)S2)cc1C,39.8 µM (active),–
CN(C(=O)c1ccc2c(c1)N(Cc1cccc(Cl)c1)C(=O)c1ccccc1S2=O)C1CCCCC1 (centres undefined),inactive,–
Cc1ccccc1C(=O)Nc1ccccc1NC(=O)c1ccccc1C,inactive,–
CCOc1ccc(NCCC(=O)c2ccc3c(c2)OCO3)cc1,39.8 µM (active),–
CCCCCCSc1ccc([C@@H]2[C@H]3C(=O)N(CC)C(=O)[C@H]3[C@]3(C(=O)OC)CCCCN23)cc1,inactive,–
COc1c(Cl)cc(C(=O)N(Cc2ccccc2F)C2CCS(=O)(=O)C2)cc1Cl (centres undefined),inactive,–
Cc1cc(C(=O)O)ccc1[N+](=O)[O-],inactive,–
O=C(COc1ccccc1)NCc1ccc2c(c1)CCN2C(=O)c1ccc(F)cc1,inactive,–

SMILES,Potency,"activity change, negative = inhibition"
C/C(=N\N(C)C)c1ccc(OCCOc2ccc([N+](=O)[O-])cc2)cc1,44.7 µM (active),–
Fc1ccc(CN2CCc3nc(Nc4ccccc4)ncc3C2)cc1F,inactive,–
CN1CCN(C(=O)c2ccc(-c3ccc(Br)cc3)o2)CC1,inactive,–
O=C1/C(=C/c2ccc(F)cc2)SC(=S)N1CCCC(=O)N1CCCCC1CCO (centres undefined),44.7 µM (active),–
CCOc1cc(C2C(C(=O)OC)=C(C)NC3=C2C(=O)c2ccccc23)ccc1O (centres undefined),50.1 µM (active),–
COc1cc(OC)c(C(=O)Nc2ccc(N(C)C)cc2)cc1OC,79.4 µM (active),–
CN1/C(=C\C=C2\N=C(c3ccc(F)cc3)OC2=O)C(C)(C)c2ccccc21,56.2 µM (active),–
COc1ccccc1CNc1nccn(-c2ccc(F)cc2)c1=O,inactive,–
Cc1cc(NC(=O)CCC(=O)N(CC(=O)NCC2CCCO2)c2ccccc2)no1 (centres undefined),inactive,–
CCCC(=O)N1c2ccc(-c3csc(N)n3)cc2CC1C (centres undefined),inactive,–
CC(=O)c1ccc(NC(=O)c2nc(-c3ccc(C)cc3)n3c2CCCCC3)cc1,inactive,–
O=C(COc1ccc(Cl)cc1)NCCC1=CCCCC1,inactive,–
Cc1nn(C)cc1C(=O)NNC(=S)Nc1ccc(Cl)cc1,inactive,–
COc1cc(/C=C/C(=O)N2c3ccccc3Sc3ccc(C(F)(F)F)cc32)cc(OC)c1OC,inactive,–
Cc1ccc2[nH]c(=O)c(-c3nc4c(C)cccn4c3NCc3ccco3)cc2c1,–,-23.3% [at 11.4 µM]
CCOC(=O)c1cccc(NC(=O)c2ccc(F)cc2F)c1,inactive,–
CCCCC(CC)CNCc1cccn1CCN1CCOCC1 (centres undefined),28.2 µM (active),–
CCc1ccc(CNC(=O)c2ccc(CS(=O)c3ccc(Br)cc3)o2)cc1 (centres undefined),inactive,–
CCOc1ccc(NC(=O)CC2C(=O)N(c3cccc(OC)c3)C(=O)N2C2CCCCC2)cc1 (centres undefined),inactive,–
O=C(COC(=O)CSc1ccccc1)Nc1ccc(F)cc1F,inactive,–
CC1=C(C(=O)OCc2ccc(C)cc2)C(c2ccccc2Cl)CC(=O)N1 (centres undefined),inactive,–
Cc1cc(-c2ccccc2)n2nc(-c3ccccc3)cc2n1,inactive,–
O=C(CN1C(=O)C2C3C=CC(C3)C2C1=O)NCCc1ccccc1Cl (centres undefined),inactive,–
O=C(C1CCN(C2CCN(Cc3cccc4c3OCO4)CC2)CC1)N1CCOCC1,inactive,–
COc1ccc(-n2c(C)nc3c(cnn3-c3ccc(F)cc3)c2=O)cc1,inactive,–

SMILES,Potency,"activity change, negative = inhibition"
COc1ccc(Cc2nnc(N/N=C/c3ccccc3O)[nH]c2=O)cc1OC,28.2 µM (active),–
O=C(Nc1nnc(Cc2ccc(Cl)cc2)s1)c1cccnc1,inactive,–
Cc1cccc(N2CCN(C(=O)Cn3ncc4c5ccccc5n(C)c4c3=O)CC2C)c1 (centres undefined),inactive,–
CC1CCCCN1Cc1c(O)ccc2c(=O)c(-c3cccc(Cl)c3)c(C(F)(F)F)oc12 (centres undefined),inactive,–
COc1ccc(C2C(C(C)=O)=C(O)C(=O)N2CCc2c[nH]c3ccccc23)cc1 (centres undefined),inactive,–
COc1ccc(CCNc2nc3c(-c4cccc(F)c4)nnn3c3ccccc23)cc1OC,inactive,–
CC(C)Oc1ccc(NC(=O)c2cc3ccccc3o2)cc1,inactive,–
O=C(CCCCn1c(=O)c2ccccc2n(CC(=O)Nc2cccc(C(F)(F)F)c2)c1=O)NCc1ccc2c(c1)OCO2,inactive,–
COc1ccc(Cl)cc1NC(=O)CN(C)C(=O)c1ccc2n[nH]nc2c1,inactive,–
COc1cccc(NC(=O)c2csnn2)c1,inactive,–
Cc1c(C)n(Cc2ccc(Cl)cc2)c2ccc(C(=O)NCCCN3CCOCC3)cc12,89.1 µM (active),–
Cc1cc(N=Nc2ccc3ccccc3c2)ccc1O,44.7 µM (active),–
O=C(CCCOc1ccccc1)NCc1ccco1,inactive,–
Cc1ccsc1CN(C(=O)c1oc2ccc(Br)cc2c1C)C1CCS(=O)(=O)C1 (centres undefined),inactive,–
COc1ccc(CCC(=O)NCc2ccc3c(c2)CCN3C(=O)c2ccc(F)cc2)cc1,inactive,–
CCCOc1ccc(C(=O)Nc2ccc3oc(-c4cccc(Cl)c4Cl)nc3c2)cc1,inactive,–
COc1ccc(CCNC(=O)Cn2c(=O)n(-c3ccccc3)c(=O)c3c(C)c(C)sc32)cc1OC,inactive,–
Fc1cccc(-n2ncc3c2ncn2nc(-c4ccccc4Cl)nc32)c1,inactive,–
COc1ccc(OC)c2sc(N3CCN(C(=O)C4COc5ccccc5O4)CC3)nc12 (centres undefined),inactive,–
CCCCOc1ccc(NC(=O)c2cc3c(n(-c4ccc(Cl)cc4)c2=O)CCCC3=O)cc1,inactive,–
NC(=O)C1CCN(C(=O)c2ccc3c(=O)n(Cc4cccc(Br)c4)c(=S)[nH]c3c2)CC1,inactive,–
C=CC[n+]1c(-c2ccc(C)cc2)csc1NNC(=O)Nc1ccccc1,28.2 µM (active),–
C=C1CCN(Cc2ccc(OC)cc2)S(=O)(=O)c2ccccc21,inactive,–
COc1ccc(-c2onc(C)c2C)cc1S(=O)(=O)NCc1cccs1,inactive,–
